Bioassay records as filed in PubChem BioAssay.
This is one part of a sample in which hits are shown more often than they occur.
TDP1 cell CPT – DT40-hTDP1 cell growth loss with CPT. AID 686979. Potency, µM (titrated, usually from 46.2 µM), for inactives: at the top dose activity change, negative = growth inhibition, most hits filed as inhibitors. chicken DT40 Tdp1-/-;hTDP1 cells + 20 nM CPT, ATP luminescence, 48 h. 420,000 tested, 12% active; also: potency is read from the fitted curve at half-maximal effect; nearly all actives have a fitted effect of over 55% in size
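Cell growth measured by CellTiter-Glo luminescence after a minimum 48 h, 37 C compound exposure with 20 nM CPT in Tdp1-knockout DT40 cells stably expressing hTDP1, seeded 400/well; qHTS titration format.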
HT1080 IDH1KD tx – HT-1080 IDH1 knockdown cell toxicity (counter line) | 360,000 tested, 2% active | AID 686971 | HT-1080 IDH1 knockdown viability, ATP luminescence, 48 h | Potency, µM (titrated, usually from 46.1 µM), for the others: top-dose activity, negative = toxicity, most hits filed as cytotoxic;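 also: potency is read from the fitted curve at half-maximal effect; 0% = DMSO wells and -100% = cell-free medium wells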
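HT-1080-IDH1KD cells (IDH1 knocked down), 750/well in RPMI with 5% FBS, treated with compound 48 h at 37 degrees C. Viability by CellTiter-Glo luminescence, normalised to DMSO and no-cell wells; concentration-response curves classed.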
IL1B secr inh – inhibitors of inflammasome signaling (IL-1 beta secretion) | THP-1 LPS/ATP IL-1B secretion, AlphaLISA, 16 h; stronger effect = lower value | AID 743279 | 360,000 tested, 4.7% active | activity change, % at 57.5 µM; in the data active = activity change below about -50%; inconclusive = mostly about -30% to -49%
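THP-1 cells pretreated 1 hr with compounds (up to 57.5 uM final), then stimulated with LPS (250 ng/mL final) plus ATP (1.25 mM final); secreted IL-1B measured by AlphaLISA after 16 hr, decreased signal indicating inhibition.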
DT40 TDP1 no CPT – qHTS for Inhibitors of human tyrosyl-DNA phosphodiesterase 1 (TDP1): qHTS in cells in absence of CPT | AID 686978, 2013 | Potency, µM (doses to about 46.2 µM), for the others: at the highest dose activity change, negative = growth inhibition, usual class: inhibitors | 420,000 tested, 15% active | DT40 Tdp1-/- hTDP1 cells, no CPT, ATP luminescence, 48 h; also: potency is read from the fitted curve at half-maximal effect; nearly all actives have a fitted effect of over 55% in size
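Compound effects on proliferation are scored in DT40 Tdp1-/-;hTDP1 cells in the absence of CPT. ATP levels (CellTiter-Glo luminescence) are recorded after a ≥48 hr, 37 °C incubation.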
12-LOX inh – ALOX12 (human) lipoxygenase inhibition. 580,000 tested, 1.1% active. Potency, µM (titrated, usually from 108 µM), without a hit: top-dose activity change, negative = inhibition, actives largely listed as inhibitors. P18054. purified 12hLO, xylenol orange hydroperoxide absorbance. AID 1671190; also: potency is read from the fitted curve at half-maximal effect
Target sequence (P18054 whole entry, looked up): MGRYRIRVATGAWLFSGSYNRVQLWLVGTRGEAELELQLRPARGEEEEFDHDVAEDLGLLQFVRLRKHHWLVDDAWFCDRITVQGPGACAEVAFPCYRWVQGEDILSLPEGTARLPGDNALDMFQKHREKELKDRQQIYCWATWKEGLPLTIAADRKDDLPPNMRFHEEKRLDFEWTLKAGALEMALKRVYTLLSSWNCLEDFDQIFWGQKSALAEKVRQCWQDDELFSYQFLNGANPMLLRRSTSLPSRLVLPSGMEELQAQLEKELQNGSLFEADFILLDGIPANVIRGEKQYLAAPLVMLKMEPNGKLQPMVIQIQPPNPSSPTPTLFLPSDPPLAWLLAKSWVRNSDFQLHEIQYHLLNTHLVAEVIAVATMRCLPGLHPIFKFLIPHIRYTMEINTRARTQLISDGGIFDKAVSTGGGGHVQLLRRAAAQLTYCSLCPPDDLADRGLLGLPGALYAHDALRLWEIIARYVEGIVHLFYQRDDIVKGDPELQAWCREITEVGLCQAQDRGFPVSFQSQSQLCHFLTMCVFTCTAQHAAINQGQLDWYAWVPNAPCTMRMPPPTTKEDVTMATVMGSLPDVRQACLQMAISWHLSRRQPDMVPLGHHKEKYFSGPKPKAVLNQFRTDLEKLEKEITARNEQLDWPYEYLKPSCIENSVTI
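Hydroperoxide product was detected by ferrous iron/xylenol orange as the 573 to 405 nm absorbance ratio. Arachidonic acid at 40 uM (final) was turned over for 30 min at room temperature by 150 nM human 12hLO, pH 7.0 Hepes buffer, after 15 min compound preincubation.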
HT1080NT lethal – kills 2HG-producing HT-1080-NT fibrosarcoma cells. AID 686970. Potency, µM (top dose mostly 46.1 µM), for inactives: at the top dose activity, negative = less viability, hits mostly cytotoxic. 360,000 tested, 1.6% active. HT-1080-NT fibrosarcoma viability, CellTiter-Glo ATP luminescence, 48 h;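 also: NT is the 2HG producing partner of a matched IDH1 knockdown line; potency is read from the fitted curve at half-maximal effect; 0% = DMSO-treated cells and -100% = media-only wells without cells; nearly all actives have a fitted effect of over 55% in size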
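Viability by CellTiter-Glo luminescence after 48 h compound exposure at 37C of HT-1080-NT cells (750/well, RPMI, 5% FBS). % activity scaled between DMSO wells and medium-only wells, then curve-fitted and categorized by curve class.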
An asterisk follows results filed as active; ? = inconclusive; / = not tested or not shown; [ ] = another dose, or the depositor's remark. Unless noted, calls follow the shape of the dose curve; as a rule, active = well fitted curve in the direction sought with a large enough effect; inconclusive = small, poorly fitted or top-dose-only effect, or another doubt; inactive = no such curve, though single readings can be large; an effect the other way counts as inactive or inconclusive. Unless noted, % is scaled to controls: 0 for no effect and ±100 for the full control effect.

SMILES	TDP1 cell CPT	HT1080 IDH1KD tx	IL1B secr inh	DT40 TDP1 no CPT	12-LOX inh	HT1080NT lethal
Cc1ccc2[nH]c(=O)c(CN(C)C(=O)c3cccs3)cc2c1	?	-7%	7	-23%	9%	-3%
Cc1ccc(-c2nc3ncccn3c2NC2CCCCC2)o1	?	-8%	-5	?	2%	0%
COc1ccc(OC)c(S(=O)(=O)Nc2ccc3c(c2)OCCO3)c1	?	-8%	-20	?	1%	-1%
O=C(COc1ccccc1[N+](=O)[O-])Nc1ccc(-c2nc3ccccc3s2)cc1	21µM*	/	/	21µM*	-13%	/
COc1ccccc1NS(=O)(=O)c1ccc(-c2cnc(C3CC3)o2)cc1	0.73µM*	0.73µM*	26	0.92µM*	1%	?
CCc1nc2c(OCC=C(C)C)cccn2c1N(C)C(=O)c1ccccc1F	0.73µM*	?	-69*	0.82µM*	3%	?
COc1ccc(-c2cc(N3CCCC(NC(=O)Cc4ccccc4)C3)n[nH]2)cc1 (stereo not given)	/	/	/	/	83%	/
OCc1cc(CC2(NC3CCC(CO)CC3)COC2)no1 (stereo not given)	/	/	/	/	38%[176 µM]	/
CCc1ccc(CNC(=O)c2nnn3cc(C)[nH]c(=O)c23)cc1	/	/	/	/	-6%	/
Cc1cccc(N2CCN(CCNC(=O)C3COc4ccccc4C3)CC2)c1C (stereo not given)	?	/	/	23µM*	-6%	/
Clc1ccc(-c2nc(NCCN3CCOCC3)c3ccccc3n2)cc1	?	?	-61*	?	?	?
Cc1cccc(NC(=O)CN(C)S(=O)(=O)c2ccc3c(c2)n(C)c(=O)c(=O)n3C)c1C	0%	14%	-8	3%	0%	0%
COc1ccc(C(=O)N2CCC3(C2)NC(=O)c2ccccc2CO3)cc1 (stereo not given)	/	/	/	/	75%	/
Cc1cc(C)cc(NC(=O)CCS(=O)(=O)c2ccc3c(c2)oc(=O)n3C)c1	-25%	/	/	-25%	-20%	/
N/C(=N\O)c1ccc(NC(=O)c2ccc(Br)o2)cc1	18µM*	-2%	-2	?	-4%	8%
Cc1ccccc1Cn1c(CN2CCCC(C)C2)nc2c1c(=O)n(C)c(=O)n2C (stereo not given)	8.2µM*	/	/	5.8µM*	10%	/
Cc1ccc(C)c(N2CCN(CCCNC(=O)Cn3cccc3C(=O)c3ccccc3C)CC2)c1	2.6µM*	23µM*	-114*	2.6µM*	221%	23µM*
O=C(CCC1N=C2c3ccccc3N=C(SCc3cccc(F)c3)N2C1=O)NCCc1ccccc1 (stereo not given)	21µM*	/	/	?	?	/
CC(C)C(C(=O)NCc1ccccc1)N(C)Cc1ccc(Cl)c(Cl)c1 (stereo not given)	?	?	0	?	?	?
O=C(Nc1nnc(-c2ccccn2)o1)c1cccc(Br)c1	21µM*	-16%	-7	?	0%	-21%
